Data from the supplement of paper PMC10849652.
The full data set covers some 7,900 targets. This sample favours those with a hit. About 0.6% of all pairs of compound and target were hits.

compound: c1cn2cc(-c3ccc4cn[nH]c4c3)nc(Nc3ccc(N4CCOCC4)cc3)c2n1 [entospletinib]; test: log2 fold change, soluble protein after heating vs DMSO (PISA); higher = thermal stabilisation; K562 cells, 10 uM, 30 min; active = over 0.2 and 3.5 SD of the protein, either way, in both replicates (recomputed)
Method in brief: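 For each measurement, 10 μM compound was applied for 30 min to K562 cells at 2×10^6 cells/mL. Aliquots were heated for 3 min across 48°C-58°C, pooled, and extracted in PBS with 0.5% NP-40 at 4°C; the supernatant after 21,000xg for 90 min was soluble protein. This was quantified by TMTpro 16plex LC-MS/MS with channel sums equalised, and thermal stability was reported relative to control samples from duplicates, on a log2 fold-change scale.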

Sequence of UniProt Q4KMP7 (Q4KMP7 whole entry, looked up): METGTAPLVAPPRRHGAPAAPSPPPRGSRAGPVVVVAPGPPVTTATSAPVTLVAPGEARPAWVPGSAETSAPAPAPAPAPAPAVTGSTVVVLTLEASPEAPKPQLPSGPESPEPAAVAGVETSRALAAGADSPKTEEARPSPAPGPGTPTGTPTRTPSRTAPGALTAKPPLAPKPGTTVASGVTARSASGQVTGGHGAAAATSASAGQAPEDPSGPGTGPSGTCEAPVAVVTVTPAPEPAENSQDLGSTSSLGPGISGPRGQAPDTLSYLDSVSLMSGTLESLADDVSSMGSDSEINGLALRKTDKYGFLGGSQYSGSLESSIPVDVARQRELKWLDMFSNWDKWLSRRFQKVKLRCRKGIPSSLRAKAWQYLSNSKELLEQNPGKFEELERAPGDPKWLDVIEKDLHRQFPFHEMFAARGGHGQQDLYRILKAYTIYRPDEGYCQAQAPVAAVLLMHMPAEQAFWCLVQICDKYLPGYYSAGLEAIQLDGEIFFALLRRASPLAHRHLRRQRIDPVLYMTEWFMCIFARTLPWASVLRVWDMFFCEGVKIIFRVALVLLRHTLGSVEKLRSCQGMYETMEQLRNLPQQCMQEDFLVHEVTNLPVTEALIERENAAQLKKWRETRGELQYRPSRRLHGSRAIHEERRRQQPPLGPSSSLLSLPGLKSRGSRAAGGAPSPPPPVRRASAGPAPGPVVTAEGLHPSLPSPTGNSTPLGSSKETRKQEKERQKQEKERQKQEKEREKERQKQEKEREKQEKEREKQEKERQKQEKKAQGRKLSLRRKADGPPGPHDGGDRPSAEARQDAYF
Sequence of UniProt Q15582 (Q15582 whole entry, looked up): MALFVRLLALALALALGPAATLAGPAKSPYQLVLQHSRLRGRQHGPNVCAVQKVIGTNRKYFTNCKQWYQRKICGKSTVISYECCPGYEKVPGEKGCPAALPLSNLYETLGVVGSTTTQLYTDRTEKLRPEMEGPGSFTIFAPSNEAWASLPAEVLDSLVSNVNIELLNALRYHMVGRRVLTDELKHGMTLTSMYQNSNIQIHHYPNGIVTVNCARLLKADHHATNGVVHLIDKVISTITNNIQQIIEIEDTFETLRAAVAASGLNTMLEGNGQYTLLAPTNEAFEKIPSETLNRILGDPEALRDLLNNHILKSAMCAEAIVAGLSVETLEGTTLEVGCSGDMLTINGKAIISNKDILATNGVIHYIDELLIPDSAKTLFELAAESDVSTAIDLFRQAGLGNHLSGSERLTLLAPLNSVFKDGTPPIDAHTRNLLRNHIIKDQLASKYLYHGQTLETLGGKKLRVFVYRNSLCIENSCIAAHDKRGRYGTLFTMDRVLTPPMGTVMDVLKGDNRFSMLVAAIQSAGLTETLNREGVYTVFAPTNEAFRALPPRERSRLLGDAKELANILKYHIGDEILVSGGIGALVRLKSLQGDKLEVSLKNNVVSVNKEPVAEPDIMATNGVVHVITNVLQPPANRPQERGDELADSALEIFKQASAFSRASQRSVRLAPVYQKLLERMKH
Sequence of UniProt P23497 (P23497 whole entry, looked up): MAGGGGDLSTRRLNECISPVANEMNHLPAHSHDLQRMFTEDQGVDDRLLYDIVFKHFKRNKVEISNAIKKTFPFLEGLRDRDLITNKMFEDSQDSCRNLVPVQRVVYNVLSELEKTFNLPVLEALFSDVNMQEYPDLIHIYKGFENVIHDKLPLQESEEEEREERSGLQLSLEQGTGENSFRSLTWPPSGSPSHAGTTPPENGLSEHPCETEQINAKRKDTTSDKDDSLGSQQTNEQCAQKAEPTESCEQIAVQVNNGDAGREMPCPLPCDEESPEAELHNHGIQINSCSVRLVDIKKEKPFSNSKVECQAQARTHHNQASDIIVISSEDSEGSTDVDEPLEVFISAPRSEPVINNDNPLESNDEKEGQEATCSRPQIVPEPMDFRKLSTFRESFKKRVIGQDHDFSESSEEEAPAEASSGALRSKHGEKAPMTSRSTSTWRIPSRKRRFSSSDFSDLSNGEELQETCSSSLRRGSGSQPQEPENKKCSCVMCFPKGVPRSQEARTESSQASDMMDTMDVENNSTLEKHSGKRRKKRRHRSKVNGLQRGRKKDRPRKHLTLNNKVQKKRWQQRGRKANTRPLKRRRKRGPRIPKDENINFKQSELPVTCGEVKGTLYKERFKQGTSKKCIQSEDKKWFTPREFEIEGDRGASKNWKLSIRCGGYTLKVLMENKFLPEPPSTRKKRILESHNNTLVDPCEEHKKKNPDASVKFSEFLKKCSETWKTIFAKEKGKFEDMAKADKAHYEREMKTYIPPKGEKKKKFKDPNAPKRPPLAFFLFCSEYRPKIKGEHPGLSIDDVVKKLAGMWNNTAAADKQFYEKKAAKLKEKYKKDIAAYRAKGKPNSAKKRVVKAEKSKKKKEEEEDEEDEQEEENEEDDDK
Sequence of UniProt Q9NZD8 (Q9NZD8 whole entry, looked up): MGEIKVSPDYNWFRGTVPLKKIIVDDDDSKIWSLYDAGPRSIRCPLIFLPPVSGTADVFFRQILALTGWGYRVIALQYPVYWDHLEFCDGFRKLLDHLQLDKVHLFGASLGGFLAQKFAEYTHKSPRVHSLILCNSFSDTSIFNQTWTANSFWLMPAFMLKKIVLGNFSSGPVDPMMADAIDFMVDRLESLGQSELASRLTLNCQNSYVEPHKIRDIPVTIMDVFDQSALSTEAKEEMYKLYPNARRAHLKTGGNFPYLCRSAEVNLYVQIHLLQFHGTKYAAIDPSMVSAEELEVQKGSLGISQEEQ
Sequence of UniProt P84103 (P84103 whole entry, looked up): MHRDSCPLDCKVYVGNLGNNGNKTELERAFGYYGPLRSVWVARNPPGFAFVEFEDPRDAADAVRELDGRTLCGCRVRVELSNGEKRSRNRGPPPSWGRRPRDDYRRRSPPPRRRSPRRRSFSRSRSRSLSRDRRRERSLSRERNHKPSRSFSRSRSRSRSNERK
Sequence of UniProt Q92844 (Q92844 whole entry, looked up): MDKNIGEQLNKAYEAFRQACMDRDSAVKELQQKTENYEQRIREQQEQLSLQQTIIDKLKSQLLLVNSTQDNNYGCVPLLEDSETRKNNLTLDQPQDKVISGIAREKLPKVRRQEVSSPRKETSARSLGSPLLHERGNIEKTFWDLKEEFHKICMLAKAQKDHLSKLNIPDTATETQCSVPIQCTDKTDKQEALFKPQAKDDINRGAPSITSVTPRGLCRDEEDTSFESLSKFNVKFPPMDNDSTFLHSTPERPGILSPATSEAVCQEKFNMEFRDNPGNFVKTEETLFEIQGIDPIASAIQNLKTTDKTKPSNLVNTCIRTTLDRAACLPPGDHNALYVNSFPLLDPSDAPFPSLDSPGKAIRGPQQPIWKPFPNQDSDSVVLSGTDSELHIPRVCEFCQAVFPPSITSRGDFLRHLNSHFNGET
Sequence of UniProt O95926 (O95926 whole entry, looked up): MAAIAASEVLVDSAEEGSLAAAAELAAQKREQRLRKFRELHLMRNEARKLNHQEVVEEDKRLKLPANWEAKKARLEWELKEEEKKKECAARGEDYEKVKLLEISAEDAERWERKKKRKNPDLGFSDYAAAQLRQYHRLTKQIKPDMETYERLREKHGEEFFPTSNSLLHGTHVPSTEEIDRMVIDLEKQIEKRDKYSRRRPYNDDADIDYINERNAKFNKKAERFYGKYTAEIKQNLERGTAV
Sequence of UniProt Q15796 (Q15796 whole entry, looked up): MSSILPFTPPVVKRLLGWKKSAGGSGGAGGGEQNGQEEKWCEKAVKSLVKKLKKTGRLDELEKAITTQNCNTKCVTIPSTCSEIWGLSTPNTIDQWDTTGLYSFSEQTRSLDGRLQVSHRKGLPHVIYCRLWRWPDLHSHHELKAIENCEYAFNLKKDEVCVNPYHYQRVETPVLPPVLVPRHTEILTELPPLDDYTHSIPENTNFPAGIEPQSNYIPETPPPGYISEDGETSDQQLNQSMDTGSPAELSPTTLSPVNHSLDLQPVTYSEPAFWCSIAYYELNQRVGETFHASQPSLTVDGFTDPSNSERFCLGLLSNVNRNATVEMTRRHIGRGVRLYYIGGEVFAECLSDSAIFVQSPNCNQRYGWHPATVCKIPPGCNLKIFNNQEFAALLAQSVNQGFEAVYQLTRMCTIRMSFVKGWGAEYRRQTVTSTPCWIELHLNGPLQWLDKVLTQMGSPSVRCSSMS
Sequence of UniProt Q86VD7 (Q86VD7 whole entry, looked up): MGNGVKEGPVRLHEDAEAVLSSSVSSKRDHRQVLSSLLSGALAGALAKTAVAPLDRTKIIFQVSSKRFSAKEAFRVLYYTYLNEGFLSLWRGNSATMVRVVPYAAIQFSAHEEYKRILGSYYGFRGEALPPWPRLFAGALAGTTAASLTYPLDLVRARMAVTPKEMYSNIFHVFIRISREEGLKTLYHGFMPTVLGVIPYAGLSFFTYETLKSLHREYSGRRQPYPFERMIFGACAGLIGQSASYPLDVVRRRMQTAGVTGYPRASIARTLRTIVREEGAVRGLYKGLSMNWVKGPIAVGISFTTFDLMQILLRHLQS
Sequence of UniProt Q96NT5 (Q96NT5 whole entry, looked up): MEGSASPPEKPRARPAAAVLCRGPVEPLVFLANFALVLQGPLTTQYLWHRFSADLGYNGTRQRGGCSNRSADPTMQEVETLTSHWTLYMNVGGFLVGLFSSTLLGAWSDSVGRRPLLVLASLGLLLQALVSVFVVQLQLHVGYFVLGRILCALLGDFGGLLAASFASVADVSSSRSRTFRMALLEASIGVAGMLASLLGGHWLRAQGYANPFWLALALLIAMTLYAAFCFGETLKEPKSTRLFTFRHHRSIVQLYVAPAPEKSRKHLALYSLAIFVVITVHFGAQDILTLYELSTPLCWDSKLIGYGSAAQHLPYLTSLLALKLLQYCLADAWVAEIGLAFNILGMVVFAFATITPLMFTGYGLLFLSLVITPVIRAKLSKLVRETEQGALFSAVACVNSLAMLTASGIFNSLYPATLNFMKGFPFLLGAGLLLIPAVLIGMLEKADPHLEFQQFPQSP

Target	log2 fold change
SNRK (UniProt Q9NRH2)	-0.27 (inactive)
TGFBI (UniProt Q15582)	0.063 (inactive)
SYF2 (UniProt O95926)	0.143 (inactive)
SPG11 (UniProt Q96JI7)	0.185 (inactive)
SPPL2B (UniProt Q8TCT7)	-0.056 (inactive)
STAT6 (UniProt P42226)	-0.052 (inactive)
SMG1 (UniProt Q96Q15)	-0.004 (inactive)
SLC4A2 (UniProt P04920)	0.028 (inactive)
SPG21 (UniProt Q9NZD8)	-0.028 (inactive)
SNX2 (UniProt O60749)	-0.015 (inactive)
STRN (UniProt O43815)	0.03 (inactive)
TBC1D10B (UniProt Q4KMP7)	0 (inactive)
SP1 (UniProt P08047)	0.068 (inactive)
ST3GAL2 (UniProt Q16842)	0.167 (inactive)
THRAP3 (UniProt Q9Y2W1)	0.09 (inactive)
SRSF3 (UniProt P84103)	0.153 (inactive)
TIAL1 isoform 2 (UniProt Q01085)	0.003 (inactive)
SLC46A1 (UniProt Q96NT5)	0.078 (inactive)

Target	log2 fold change
TBC1D23 (UniProt Q9NUY8)	-0.045 (inactive)
STK39 (UniProt Q9UEW8)	-0.007 (inactive)
SLIRP (UniProt Q9GZT3)	0.134 (inactive)
TBC1D9B (UniProt Q66K14)	0.138 (inactive)
SUGP1 (UniProt Q8IWZ8)	-0.04 (inactive)
TIMM29 (UniProt Q9BSF4)	0.033 (inactive)
SMAD2 (UniProt Q15796)	-0.013 (inactive)
SP100 isoform 4 (UniProt P23497)	0.045 (inactive)
SRRM2 (UniProt Q9UQ35)	-0.048 (inactive)
TANGO6 (UniProt Q9C0B7)	-0.089 (inactive)
TANK (UniProt Q92844)	-0.076 (inactive)
TACC2 (UniProt O95359)	-0.009 (inactive)
SLC25A42 (UniProt Q86VD7)	0.055 (inactive)
STAT5A (UniProt P42229)	-0.087 (inactive)
SOAT1 (UniProt P35610)	0.079 (inactive)
TEX264 (UniProt Q9Y6I9)	0.601 (active)
SLC9A6 isoform 2 (UniProt Q92581)	-0.004 (inactive)
